From PubChem BioAssay AID592 (National Center for Advancing Translational Sciences (NCATS), 2007)
The campaign covered roughly 59,000 compounds. Fewer than 10 were called active. No rule for the calls is given here. These entries were drawn from the full list.

experiment: qHTS Assay for Spectroscopic Profiling in A647 Spectral Region; conditions: Compound fluorescence, A647 channel (570/671 nm), Tris buffer; hits give high values
Outline: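 Buffer was dispensed, compounds and Alexa 647 standards were pin-transferred, and plates sat 15 min at room temperature. Intensity at 570/671 nm was then converted to dye-equivalent concentration using the plate's A647 standard curve.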

Max dye-equivalent concentration, inactive:
Cc1ccc2[nH]c3c(c2c1)CN(C(=O)CN1CCN(c2ccccc2)CC1)CC3 12 nM
Cc1ccc(C(C(=O)NC2CCCC2)N(Cc2ccco2)C(=O)CCC(=O)Nc2ccccn2)cc1 (configuration not stated) 23 nM
CC(=O)/C(C)=N\O 34 nM
COC(=O)c1cc(C(=O)OC)cc(N2C(=O)CC(N3CCN(c4ccccc4)CC3)C2=O)c1 (configuration not stated) 14 nM
CC(=O)Nc1ccc(S(=O)(=O)Nc2nc3n(n2)C(c2ccccc2)CC(=O)N3)cc1 (configuration not stated) 16 nM
N#Cc1c(N)sc2c1CCN(C(=O)OCc1ccccc1)C2 36 nM
O=S(=O)(c1cccc(S(=O)(=O)N2CCC(n3nnc4ccccc43)CC2)c1)N1CCCCC1 23 nM
CC(=O)/C(=N\N=C(N)N)c1ccccc1 1 nM
Clc1ccc(Cc2nn3c(-c4ccncc4)nnc3s2)cc1 4 nM
CCc1cc(Br)ccc1NC(=O)C1CCCO1 (configuration not stated) 19 nM
CCCS(=O)(=O)Nc1c(C(=O)O)[nH]c2ccccc12 1 nM
CCCCSc1nnc(-c2ccc(C)cc2)o1 5.1 nM
CCOC(=O)c1oc2ccccc2c1NC(=O)c1cccs1 5.6 nM
CCCS(=O)(=O)N1CCCC(C(=O)N2CCN(c3ccccc3)CC2)C1 (configuration not stated) 1 nM
COc1ccc(CN2CN(C(C)C)CSC2=S)cc1 1 nM
COc1ccc(-c2cc3n(n2)CCc2nc4ccccc4n2-3)cc1 1 nM
O=C1c2oc3ccc(Br)cc3c(=O)c2C(c2cccc(F)c2)N1CCO (configuration not stated) 3.9 nM
Cc1cc(N2CCCCC2)nc2ccc(Cc3ccc4nc(N5CCCCC5)cc(C)c4c3)cc12 3.4 nM
O=C(NC1CC2CCCC(C1)N2C(=O)N1CCCCC1)C1CCCCC1 (configuration not stated) 31 nM
CCCCOc1ccccc1/C=c1/sc2nc(-c3oc4ccccc4c3C)nn2c1=O 22 nM
COc1ccccc1N1CCN(C(=O)Cn2nnc(-c3cccs3)n2)CC1 1 nM
COc1ccccc1CNc1ncnc2ccc(-c3ccc4c(c3)OCO4)cc12 31 nM
Cn1c(NC(=O)c2ccco2)c(-c2ccccc2Cl)c(=O)c2ccccc21 1 nM
NC(=S)c1ccc(C(N)=S)o1 5.7 nM
c1ccc(-c2nnc3n2NC(c2ccc4c(c2)OCO4)S3)cc1 (configuration not stated) 12 nM
O=C(CCc1ccccc1)Nc1ccc(NC(=O)C2CC2)nc1 45 nM
COC(=O)c1ccc(NCC(=O)c2ccccc2)cc1 1.7 nM
